These results are taken from PubChem BioAssay (Tox21).

Experiment [1] in a line: qHTS assay to identify small molecule agonists of the estrogen related receptor signaling pathway with the pleiotropic PPARgamma coactivator (PGC) (AID 1224823). In a few lines: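 Cell-based luciferase assay in the NTP-supplied PGC/ERR line, 2,000 cells/well; 18 h compound exposure at 37 C, luminescence after One-Glo.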
A short description of experiment [2]: qHTS assay to identify small molecule antagonists of the estrogen related receptor (ERR) signaling pathway from Tox21 library - cell viability counter screen (AID 1224834). Note: nearly all actives have a fitted effect of over 30% in size. In outline: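 ERR reporter cells, 2,000 per well, rested 6 h, then exposed to compound in DMSO for 17.5 hours at 37 C. Viability read as fluorescence after 30 min with CellTiter-Fluor.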

Experiment [3] deals with Luciferin 4-monooxygenase (Photinus pyralis) (UniProt P08659). Put plainly: qHTS assay to identify small molecule inhibitors of firefly luciferase (AID 1224835). For activity change, negative = inhibition: series mostly up to about 120 µM. Note: nearly all actives have a fitted effect of over 25% in size. Note: potency is the fitted concentration of half-maximal effect. In a few lines: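 Biochemical qHTS: compounds run as interplate titrations against purified firefly enzyme, with D-luciferin and ATP each at its KM concentration. Light output recorded by CCD imaging.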
Experiment [4] is described as follows: qHTS assay to identify small molecule agonists of the constitutive androstane receptor (CAR) signaling pathway - cell viability counter screen (AID 1224836). Note: series mostly up to about 92 µM; nearly all actives have a fitted effect of over 45% in size. In outline: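 Viability read-out: CellTiter-Fluor fluorescence after 23 h compound exposure at 37 C/5% CO2 in double-stable HepG2-CYP2B6-hCAR cells, with PK11195 present at 0.75 uM final; compounds tested in 15-point titration.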

Experiment [5] addresses Nuclear receptor subfamily 1 group I member 3 (Homo sapiens) (UniProt Q14994). Kind of experiment: qHTS assay to identify small molecule antagonists of the constitutive androstane receptor (CAR) signaling pathway (AID 1224838). Note: nearly all actives have a fitted effect of over 40% in size. In outline: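 HepG2 cells stably carrying hCAR and a CYP2B6-2.2kb luciferase reporter, seeded 4 hrs before compound (15 concentrations). Stimulated with 50 nM CITCO for 24 hr at 37 C. ONE-Glo luminescence read after 30 min at room temperature.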

For experiment [6] the target is unchanged. Kind of experiment: qHTS assay to identify small molecule agonists of the constitutive androstane receptor (CAR) signaling pathway (AID 1224839). For activation: series mostly up to about 92 µM. Note: nearly all actives have a fitted effect of over 15% in size. Note: potency is the fitted concentration of half-maximal effect. In outline:
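Luminescence read-out (ONE-Glo, 30 min, room temperature) from double-stable HepG2-CYP2B6-hCAR cells exposed 24 h to 15-point compound series in presence of 0.75 uM PK11195 final.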

Experiment [7] is described as follows: qHTS assay to identify small molecule antagonists of the estrogen related receptor signaling pathway with the pleiotropic PPARgamma coactivator (PGC) from Tox21 10K library - cell viability counter screen (AID 1224840; active = well fitted cell-killing curve with a large enough effect in the repeat runs, not every such curve was filed as active; note: nearly all actives have a fitted effect of over 40% in size). In outline:
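PGC/ERR cells (2,000/well) plated 6 h, then compound-treated for 17.5 h at 37 C. Viability measured by CellTiter-Fluor fluorescence after 30 min at 37 C, multiplexed with the pathway assay.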

Experiment [8] in a line: qHTS assay to identify small molecule antagonists of the estrogen related receptor signaling pathway with the pleiotropic PPARgamma coactivator (PGC) from Tox21 10K library (AID 1224841; call rule not given here; note: series mostly up to about 92 µM; actives are mostly falling curves and most rising ones were filed inactive; nearly all actives have a fitted effect of over 50% in size). In outline:
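PGC/ERR cell line, 2,000 cells/well, pre-incubated 6 hours at 37 C, then exposed to compounds for 18 hours at 37 C; luciferase read with One-Glo luminescence after 30 min at room temperature.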

Experiment [9] in a line: qHTS assay to identify small molecule antagonists of the constitutive androstane receptor (CAR) signaling pathway - cell viability counter screen (AID 1224837). Note: series mostly up to about 92 µM; nearly all actives have a fitted effect of over 45% in size. In a few lines:
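HepG2 cells stably carrying hCAR and CYP2B6-2.2kb reporter, stimulated with 50 nM CITCO and compounds at 15 concentrations for 23 h at 37 C. Viability measured by CellTiter-Fluor fluorescence.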

Experiment [10] is described as follows: qHTS assay to identify small molecule agonists of the estrogen related receptor signaling pathway with the pleiotropic PPARgamma coactivator (PGC) from Tox21 10K library (AID 1224842). Note: nearly all actives have a fitted effect of over 15% in size. In outline:
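PGC/ERR reporter cell line, 2,000 cells per well, incubated 6 h at 37 C before 23 nL compound in DMSO was added. After 18 h at 37 C, One-Glo luminescence read following 30 min at room temperature.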

Records with an inconclusive call do not appear. Values without a mark were called inactive. Active and inactive are the calls of the source. Unless noted, calls come from the whole dose curve; as a rule, active = well fitted curve in the direction sought with a large enough effect in the repeat runs; inconclusive = weak or mixed curves; inactive = no such curve, though single readings can be large; an effect the other way counts as inactive or inconclusive.
% is set by controls: 0 for no effect and ±100 for the full control effect.

Sequence of Luciferin 4-monooxygenase (Photinus pyralis) (P08659 whole entry, looked up): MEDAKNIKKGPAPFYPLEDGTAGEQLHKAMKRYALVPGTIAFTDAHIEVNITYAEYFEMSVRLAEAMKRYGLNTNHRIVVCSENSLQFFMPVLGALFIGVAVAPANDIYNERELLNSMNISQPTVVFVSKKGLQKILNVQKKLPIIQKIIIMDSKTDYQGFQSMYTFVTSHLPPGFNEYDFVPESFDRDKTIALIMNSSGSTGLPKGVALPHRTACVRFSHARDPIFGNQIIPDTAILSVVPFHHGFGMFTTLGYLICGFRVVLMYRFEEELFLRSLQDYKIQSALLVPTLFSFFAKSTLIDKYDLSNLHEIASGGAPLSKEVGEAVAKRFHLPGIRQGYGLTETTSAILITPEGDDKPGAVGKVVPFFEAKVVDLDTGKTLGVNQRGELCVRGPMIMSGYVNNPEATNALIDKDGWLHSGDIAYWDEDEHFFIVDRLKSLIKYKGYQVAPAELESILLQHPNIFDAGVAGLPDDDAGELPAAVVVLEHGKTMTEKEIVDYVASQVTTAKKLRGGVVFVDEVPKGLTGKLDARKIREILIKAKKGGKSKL
Sequence of Nuclear receptor subfamily 1 group I member 3 (Homo sapiens) (Q14994 whole entry, looked up): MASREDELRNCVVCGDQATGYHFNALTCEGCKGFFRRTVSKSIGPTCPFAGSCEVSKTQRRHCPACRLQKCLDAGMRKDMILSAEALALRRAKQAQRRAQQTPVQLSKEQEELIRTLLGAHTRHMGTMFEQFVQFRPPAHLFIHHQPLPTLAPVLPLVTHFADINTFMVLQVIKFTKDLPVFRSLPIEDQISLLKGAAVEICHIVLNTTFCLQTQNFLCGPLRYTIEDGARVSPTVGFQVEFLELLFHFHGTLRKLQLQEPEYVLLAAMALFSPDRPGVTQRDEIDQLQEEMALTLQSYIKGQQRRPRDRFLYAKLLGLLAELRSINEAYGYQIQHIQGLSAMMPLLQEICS

For the compound `O=C(O)CN(CCN(CC(=O)O)CC(=O)O)CCN(CC(=O)O)CC(=O)O`, the compound was classed as inactive in experiment [1]. Also, the viability change, negative = cytotoxic was 4.74% [at 19 µM] in experiment [2], -25% [at 19 µM] in experiment [4] and 0.226% [at 19 µM] in experiment [7]. Further, the activity change, negative = inhibition in experiment [3] is 2.77% [at 23.6 µM]. Moreover, the activity, negative = inhibition in experiment [5] is -23.7% [at 19 µM]; in [8], 0.933% [at 19 µM]. Besides, the activation in experiment [6] is -1.04% [at 19 µM].
`C=Cc1ccccc1`: the Potency entry in [2], in [3], in experiment [4], in [9], in experiment [5] and in experiment [6] was “inactive” throughout. Moreover, the Potency result in [7] is “inactive”.
As to `CN1CCC[C@@H]1Cc1c[nH]c2ccc(CCS(=O)(=O)c3ccccc3)cc12`, the Potency entry in experiment [2], in [3], in [4], in [9], in experiment [5] and in experiment [6] was “inactive” in each case. Besides, the Potency entry in [7] was “inactive”.
Regarding `O=Cc1ccc(F)c(Br)c1`, the Potency entry in experiment [2], in experiment [3], in [4], in [9], in experiment [5] and in experiment [6] was “inactive” each time. In addition, in experiment [7], the Potency result is “inactive”.
`CC(C)Nc1nc(N)nc(Cl)n1`: the Potency result in [2], in experiment [3], in [4], in experiment [9], in experiment [5] and in [6] was “inactive” each time. Also, the Potency result in experiment [7] is “inactive”.
Turning to `COc1ccccc1N1CCN(CCCNc2cc(=O)n(C)c(=O)n2C)CC1`, the compound was classed as inactive in experiment [1]. The Potency entry in [2], in experiment [3], in experiment [4], in [9], in [5] and in experiment [6] was “inactive” in each case. Also, the Potency result in [7], in [8] and in experiment [10] was “inactive” each time.
Turning to `CCCS(=O)c1ccc2nc(NC(=O)OC)[nH]c2c1` (stereo not drawn), the Potency entry in [2], in [3], in [4], in experiment [9], in experiment [5] and in [6] was “inactive” each time. Further, the Potency entry in [7] was “inactive”.
In the case of `C[C@]12CCC(=O)C=C1CC[C@@H]1[C@@H]2CC[C@@]2(C)[C@H]1CC[C@]2(O)C(=O)CO`, in experiment [1], the result was inactive. Besides, the Potency entry in experiment [2], in experiment [4], in experiment [9], in experiment [7], in experiment [8] and in [10] was “inactive” each time.
As for `Cc1c(C(=O)NCCO)[n+](=O)c2ccccc2n1[O-]`, the Potency entry in [2], in experiment [3], in experiment [4], in [9], in experiment [5] and in experiment [6] was “inactive” in each case. The Potency entry in [7] is “inactive”.
As to `Cc1c(-c2ccccc2)oc2c(C(=O)OCCN3CCCCC3)cccc2c1=O`, the Potency result in experiment [2], in [3], in experiment [4], in experiment [9], in [5] and in experiment [6] was “inactive” each time. The Potency result in [7] was “inactive”.
`NC/C=C/C(=O)O`: in [1], the outcome was inactive. Moreover, the Potency entry in experiment [2], in [3], in experiment [4], in [9], in experiment [5] and in experiment [6] was “inactive” throughout. Besides, the Potency result in [7], in experiment [8] and in [10] was “inactive” throughout.
With `OCCN1CCN(CCO)CC1`, the Potency result in experiment [2], in [3], in [4], in [9], in experiment [5] and in experiment [6] was “inactive” throughout. The Potency entry in experiment [7] is “inactive”.
In the case of `CCCCN1C[C@H](O)[C@@H](O)[C@H](O)[C@H]1CO`, the Potency result in experiment [2], in [3], in [4], in experiment [9], in [5] and in experiment [6] was “inactive” in each case. Besides, in experiment [7], the Potency entry was “inactive”.
In the case of `CCC/C=C/CO`, the Potency result in [2], in experiment [3], in [4], in experiment [9], in experiment [5] and in [6] was “inactive” in each case. Moreover, the Potency result in experiment [7] is “inactive”.
`CCCC(CCC)(C(=O)OCC)C(=O)OCC`: the Potency result in [2], in [3], in experiment [4], in experiment [9], in [5] and in experiment [6] was “inactive” throughout. Moreover, the Potency entry in experiment [7] was “inactive”.
Turning to `NC(=O)NS(=O)(=O)c1ccc(Cl)cc1`, the Potency entry in experiment [2], in [3], in experiment [4], in [9], in experiment [5] and in experiment [6] was “inactive” in each case. Moreover, the Potency result in experiment [7] is “inactive”.
As for `CCCC1CCC(=O)O1` (stereo not drawn), the Potency entry in experiment [2], in experiment [3], in [4], in experiment [9], in experiment [5] and in experiment [6] was “inactive” throughout. For the same compound, the Potency result in [7] was “inactive”.
`CN1CCN(c2c(F)cc3c(=O)c(C(=O)O)cn4c3c2SCC4)CC1`: the Potency entry in experiment [2], in [3], in [4], in experiment [9], in experiment [5] and in [6] was “inactive” throughout. Moreover, the Potency entry in [7] is “inactive”.
On to `CC1=C(CC(=O)O)c2cc(F)ccc2/C1=C\c1ccc(S(C)(=O)=O)cc1`, for which the compound was called inactive in experiment [1]. In addition, the Potency entry in experiment [2], in [3], in experiment [4], in experiment [9], in experiment [5] and in experiment [6] was “inactive” in each case. Further, the Potency entry in experiment [7], in [8] and in [10] was “inactive” each time.
In the case of `Cc1c(N)cccc1N`, the Potency result in [2], in experiment [3], in experiment [4], in experiment [9], in [5] and in experiment [6] was “inactive” throughout. The Potency result in experiment [7] was “inactive”.
`Cc1cc(S(=O)(=O)O)c(N)cc1Cl`: the Potency result in [2], in experiment [3], in experiment [4], in experiment [9], in experiment [5] and in [6] was “inactive” in each case. Further, the Potency entry in experiment [7] was “inactive”.
Consider `Cc1cc2nc(N)sc2cc1C`, for which the Potency entry in [2], in experiment [4], in experiment [9], in experiment [5] and in [7] was “inactive” in each case. The Potency in experiment [3] was 5.69 µM (active); in [6] it was 2.19 µM (active).
Turning to `CCCCCCC`, the Potency entry in experiment [2], in experiment [3], in [4], in experiment [9], in experiment [5] and in experiment [6] was “inactive” throughout. Also, the Potency result in [7] was “inactive”.
Turning to `CC(C)CC(=O)OCc1ccccc1`, the Potency result in experiment [2], in experiment [3], in experiment [4], in experiment [9], in experiment [5] and in experiment [6] was “inactive” each time. In addition, the Potency entry in experiment [7] was “inactive”.
For `CNCCC(Oc1ccccc1OC)c1ccccc1` (stereo not drawn), in experiment [1], the outcome was inactive. For the same compound, the Potency entry in [2], in experiment [4], in [9], in experiment [5], in experiment [6] and in experiment [7] was “inactive” throughout.
In the case of `CC(=O)OC(C)OC(C)=O`, the Potency result in experiment [2], in [3], in experiment [4], in experiment [9], in experiment [5] and in experiment [6] was “inactive” throughout. The Potency entry in [7] is “inactive”.
As to `CC(C)O`, the Potency entry in [2], in experiment [3], in [4], in experiment [9], in experiment [5] and in experiment [6] was “inactive” throughout. Besides, the Potency entry in [7] is “inactive”.
Regarding `Cc1cn([C@@H]2O[C@H](CO)[C@@H](O)[C@@H]2F)c(=O)[nH]c1=O`, the Potency result in experiment [2], in experiment [3], in experiment [4], in experiment [9], in experiment [5] and in experiment [6] was “inactive” each time. Besides, in experiment [7], the Potency result was “inactive”.
Turning to `CCCCC(CC)COC(=O)COc1cc(Cl)c(Cl)cc1Cl` (stereo not drawn), the Potency entry in experiment [2], in experiment [3], in [4], in [9], in [5] and in experiment [6] was “inactive” each time. In experiment [7], the Potency result was “inactive”.
